Compounds without any hit were thinned out: in the full panel of roughly 83,000, 20% have a hit.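 Results are percent growth after 48 hours of single-concentration exposure. 100 means growth as in untreated cells, lower positive values show inhibition; negative values down to -100 show cell death.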 Values without a mark were called inactive. Calls of active or inactive are those of the source. Rule for the calls: active = growth percent below 10; inactive = the rest.

In PubChem BioAssay (NCI) one finds growth data, which are given here for 38 compounds.

This experiment concerns UO-31 renal. The experiment in a line: NCI-60 one-dose screen, 48 h (100 = growth as untreated, 0 = no growth, -100 = all killed). The conditions noted are these: 10 µM unless noted.
Consider `CCC1S/C(=N\N=C(/C)c2cccs2)N(c2ccccc2)C1=O` (stereo not drawn), for which the growth was 110%. For `COc1ccc2c(c1)/C(=C/c1c(-c3cc(OC)c(OC)c(OC)c3Br)nc3sccn13)C(=O)N2` the value was 83.3%; for `N#CC(C#N)=C(C#N)c1c[nH]c2ccccc12`, 63.9%. For `CNC(=O)NN` the value was 71.7%; for `ClC1c2ccccc2CCc2ccccc21`, 60%; for `COc1ccc(-c2cc3ccc(N(C)C)cc3nc2N)c(F)c1`, 39.3%.

Consider `CCOC(=O)C(C)(CSSCC(C)(NC(=O)c1ccc2ccccc2c1)C(=O)OCC)NC(=O)c1ccc2ccccc2c1` (stereo not drawn), for which the growth was 80.6%.

With `COc1ccc(-c2cc(-c3nnc(SC/C(=N\O)c4ccccc4)n3-c3ccccc3)c3ccccc3n2)cc1`, the growth is 75.3%. For `CC(=O)Nc1ccc([I+]c2ccc([N+](=O)[O-])cc2)cc1` the value was 60.8%; for `O=[N+]([O-])c1ccc(NS(=O)(=O)c2ccccc2)c2ccccc12`, 25.5%. Under `COc1ccc(-c2c(C#N)cnc(N)c2-c2nc3cc(C)c(C)cc3[nH]2)cc1` stands 83.9%; under `S=c1n(CNc2ccc(Cl)nn2)nc(-c2cc(Cl)cc(Cl)c2Cl)n1/N=C/c1ccc(Cl)cc1`, 80.8%; under `Cc1ccc2c(c1)Nc1ccc(C)cc1C2(C)C`, 91.3%. For `Clc1ccc2c(NCCNc3nc(Cl)nc4ccccc34)ccnc2c1` the value was -95.6% (active); for `CN1CCN(Cn2nc(-c3cc(Cl)cc(Cl)c3Cl)n(/N=C/c3ccc(Cl)cc3)c2=S)CC1`, 88%. For the compound `C=C1C(=O)O[C@H]2[C@H]1CC/C(COC(=O)c1ccc(Cl)nc1)=C\CC[C@@]1(C)O[C@@H]21`, the growth is -39% (active). Take `COc1ccc(/C=N/C2=NNC(C)(c3ccccc3O)N2C(Cc2c[nH]c3ccccc23)C(=O)O)cc1` (stereo not drawn): the growth was 32.1%.

Take `COc1ccc(/C=C/C(=O)/C=C(/C=C/c2ccc(OC)c(OC)c2OC)OB(F)F)c(OC)c1OC`: the growth is 16.8%. Under `Cc1cc(N2CCOCC2)nc(N(CCNc2ccnc3cc(Cl)ccc23)Cc2ccco2)n1` stands 24.3%. In the case of `NN=C(c1ccc(Cl)cc1)c1ccc(Cl)cc1`, the growth is 81.8%. For `Cc1cc2c(cc1C)N(C(=O)CCl)CCN2C(=O)CCl` the value was -81.5% (active).

`COc1cccc(/C=N/C(=S)NC2(C)C3CCC(C3)C2(C)C)c1O` (stereo not drawn): the growth was 53%. In the case of `CC(=O)c1cc2c(N)c(C(=O)Nc3cccc(Cl)c3)sc2nc1C`, the growth is 78.7%.

Turning to `CCOC(=O)c1cnc2c(OC)ccc(OC)c2c1Cl`, the growth was 88.3%. As to `CCOc1cccc(Nc2nc(N)nc3[nH]c4ccc(O)cc4c23)c1`, the growth is 36.4%. For `CC(C)CCC[C@@H](C)[C@H]1CC[C@H]2[C@@H]3CC=C4N(c5ccccc5)C(=O)CC[C@]4(C)[C@H]3CC[C@]12C` the value was 91.7%; for `C=C(C)[C@@H]1C/C=C(\COC(=O)[C@H](OC(C)=O)C(NC(=O)c2ccccc2)c2ccccc2)CC[C@H]2O[C@]2(C)CC/C=C(\C)CC1` (stereo partly drawn), 51.9% [5 µM].

Turning to `C/C(=N/NC(=O)Cn1c2ccccc2c2ccncc21)c1cccs1`, the growth is 94.5%. `CC(=S)Nc1ccccc1`: the growth was 81.5%. For `Nc1ccc(S(=O)(=O)Nc2cc(I)cc(I)c2)cc1` the value was 99.7%. Under `Cc1cn([C@]2(CF)O[C@H](CO)C2C)c(=O)[nH]c1=O` (stereo partly drawn) stands 109%; under `COc1cc(NC(C)CCCN2C(=O)c3ccccc3C2=O)c2nccc(C)c2c1OC` (stereo not drawn), 80.9%; under `O=C(O)c1ccccc1C(=O)c1ccc(I)cc1`, 99.4%. In the case of `CC(C(=O)O)N1C(N)=NNC1c1ccccc1O` (stereo not drawn), the growth is 66.3%. Under `COc1ccc(C2=NN(C(=O)COc3ccc(Cl)cc3)C(O)(c3cc(F)c(Cl)cc3Cl)C2)cc1OC` (stereo not drawn) stands -86.6% (active); under `CCCCNC(=O)Oc1ccc(/C(=C(/CC)Cc2ccccc2)c2ccc(OCCCN(C)C)cc2)cc1`, 60.5%; under `COc1ccc(C(=O)Cn2cnc3c(Nc4cc(C(=O)Nc5ccc(N6CCN(CCO)CC6)cc5)ccc4C)ncnc32)cc1`, 87.6%. For `COc1cc(NC(=O)c2cc(OC)c3ccn(C)c3c2)cc2c1C[C@]1(C)CC[C@@H](O)C(C)(C)[C@H]1O2` the value was 2.9% (active).
